Results taken from PubChem BioAssay (NCI).
About 83,000 compounds went through this panel and 20% of them were active in at least one assay; those are over-represented in the sample as a whole.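 Negative percent growth values reflect cell death: -40 means 40% of the cells present at the start died, and -100 means all died.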 Unmarked numbers belong to inactive results. Activity calls are given as the source filed them. The calls were made as follows: active = growth percent below 10; inactive = the rest.

System: HOP-62 NSCLC
Assay: NCI-60 one-dose screen, 48 h (100 = growth as untreated, 0 = no growth, -100 = all killed)
Details: 10 µM unless noted

Structure (SMILES) | growth
O=C(Nc1ccc2ncnc(Nc3cccc(C(F)(F)F)c3)c2c1)c1cccs1 | 58.4%
O=C1[C@@H](OS(=O)(=O)CC(F)(F)F)[C@H](c2ccc(F)cn2)N1c1cc2c3ccccc3ccc2c2ccccc12 | 88.6%
COc1cc2cc(c1Cl)N(C)C(=O)C[C@H](OC(=O)[C@H](C)N(C)C(=O)CCS)C[C@]1(C)O[C@H]1[C@H](C)[C@@H]1C[C@@](O)(NC(=O)O1)[C@H](OC)/C=C/C=C(\C)C2 | 18.3%
COc1cc(/C=C/C(=O)c2cccs2)ccc1OCc1ccc(Cl)nc1 | 102%
COc1cc(/C=C/C(=O)/C=C/c2cc3ccc(Cl)cc3[nH]c2=O)ccc1O | 114%
COc1ccc(/C=C/C(=O)/C=C(/C=C/c2ccc(OC)c(OC)c2)OB(F)F)cc1OC | 83.5%
COc1cc(/C=C/C(=O)/C=C/c2cc3ccc(Cl)cc3n(Cc3ccccc3)c2=O)ccc1O | -6.74% (active)
C=C(C)[C@@H]1CC[C@]2(C(=O)OCCCC[P+](c3ccccc3)(c3ccccc3)c3ccccc3)CC[C@]3(C)[C@H](CC[C@@H]4[C@@]5(C)CC[C@H](OC(=O)C(Cl)Cl)C(C)(C)[C@@H]5CC[C@]43C)[C@@H]12 | -0.785% (active)
COc1ccc(C(=S)c2cc(OC)c(OC)c(OC)c2)cc1OC(=O)CCl | 30.9%
CNCc1cccc2c1OCCOCCOCCN(CCN1CCOCC1)S(=O)(=O)c1ccc(cc1)-c1cnc(N)c(n1)C(=O)N2 | 100%
COc1ccc2[nH]c(=O)c(/C=C/C(=O)/C=C/c3ccc(O)c(OC)c3)cc2c1 | 85%
Fc1ccc(N/N=C/c2ccc(-n3cccn3)cc2)cc1 | 82.1%
COc1cc(F)c(-c2nc3c(C)cccc3n2Cc2c(F)cccc2F)c(F)c1 | 83.3%
Cc1nc(C)c(C)nc1C | 100%
Oc1ccc(CNNc2ccnc3c(O)cccc23)c2cccnc12 | 25.2%
N#Cc1ccc(N2Cc3cc(Cl)ccc3OC3=C2C(=O)N(Cc2ccccc2)C3=O)cc1 | 59%
CC(=O)OCC1SC(OC(C)=O)C(NC(=O)/C=C/CCl)C(OC(C)=O)C1OC(C)=O (configuration not stated) | 117%
S=C(Nc1ccccc1)c1ccccn1 | 75.2%
COc1cc(C(C)c2ccc3c(ccn3C)c2)cc(OC)c1OC (configuration not stated) | 29.4%

Structure (SMILES) | growth
COc1cc(C2=NN(C(C)=O)C(c3cccc(Nc4ccnc5cc(C(F)(F)F)ccc45)c3)C2)cc(OC)c1OC (configuration not stated) | 63.9%
CC(C)CSc1nc(Nc2ccccc2)c(C#N)c(-c2ccc(F)cc2)n1 | 7.29% (active)
C[C@H]1[C@H](C)CC[C@]2(C(=O)OCCCC[P+](c3ccccc3)(c3ccccc3)c3ccccc3)CC[C@]3(C)C(=CC[C@@H]4[C@@]5(C)CC[C@H](OC(=O)C(Cl)Cl)C(C)(C)[C@@H]5CC[C@]43C)[C@H]12 | -65% (active)
CC(/C=C/c1ccccc1)=N/NC(=O)c1ccncc1 | 103%
O=C(O)c1cn(C2CC2)c2cc(N3CCN(C(=O)CSc4nnc(-c5ccc(Cl)cc5)n4-c4ccccc4)CC3)c(F)cc2c1=O | 80.7%
C1=CC2=CC=C3C=CC=C4C(c5nc6c7ccccc7c7ccccc7c6[nH]5)=CC(=C1)C2C34 (configuration not stated) | 68.7%
Nc1c(C(=O)Nc2ccccc2)sc2nc3c(cc12)CN(C(=O)OCc1ccccc1)CC3 | 44.4%
Cc1cccc(C)c1NC(=O)CN(CC(C)C)CC(O)COc1ccccc1 (configuration not stated) | 90%
C=C(C)[C@@H]1CCC=C2CC[C@]3(C)[C@H](CC[C@@H]4[C@@]5(C)CCCNC(C)(C)[C@@H]5CC[C@]43C)[C@H]21 | 77.8%
COC(=O)/C=C/c1cc(OC(C)=O)c2c(c1)C(C(=O)OC)C(c1ccc(OC(C)=O)c(OC(C)=O)c1)O2 (configuration not stated) | 20%
COc1ccc(-c2[nH]c3ccccc3c2C=C(C#N)C#N)cc1 | 32.2%
COc1ccc(-c2nnc(N3CCN(C(=O)CN4CCN(c5ccccc5)CC4)CC3)nc2-c2ccc(OC)cc2)cc1 | 58.9%
O=c1[nH]c2ccccc2cc1-c1nc2ccc(Cl)cc2[nH]1 | 67.2%
O=C(NC[C@H](O)CN1CCc2ccccc2C1)c1cc(NC2COC2)ncn1 | 92.8%
COC1=CC2C=C(C3N(c4ccccc4)NC(=O)[C@@H]4CCCN34)C(=O)NC2C=C1 (some centres not stated) | 93.1%
C#C[C@@]1(O)[C@@H](CO)O[C@@H](n2cc(-c3ccco3)c3c(N)ncnc32)[C@@H]1O | 67.7%
Cc1[nH]c(N=Nc2ccccc2)nc1N=Nc1ccccc1 | 36.5%
COc1ccc(Nc2nc(SCC(C)C)nc(-c3ccc(F)cc3)c2C#N)cc1 | 73.8%
